Hit rate of the full screen: of about 190,000 compounds, about 6,900 (3.6%) were called active. Cut-off read from the data, not from the text of the source: active = inhibition above about 50%; inactive = the rest. Only a selection was taken, and actives are over-represented in it overall.

For this assay, the target named is Huntingtin (Homo sapiens) (UniProt P42858). In words: mutant huntingtin-calmodulin interaction inhibitors – biochemical, AlphaScreen, primary screen (AID 1671202).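 Note: 0% = both proteins with DMSO and 100% = one protein alone.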 Conditions: AlphaScreen His-mHTT/GST-CaM binding, luminescence; at 15 µM, active compounds read high.
Chain of Huntingtin (Homo sapiens) (P42858 whole entry, looked up, stated change not applied): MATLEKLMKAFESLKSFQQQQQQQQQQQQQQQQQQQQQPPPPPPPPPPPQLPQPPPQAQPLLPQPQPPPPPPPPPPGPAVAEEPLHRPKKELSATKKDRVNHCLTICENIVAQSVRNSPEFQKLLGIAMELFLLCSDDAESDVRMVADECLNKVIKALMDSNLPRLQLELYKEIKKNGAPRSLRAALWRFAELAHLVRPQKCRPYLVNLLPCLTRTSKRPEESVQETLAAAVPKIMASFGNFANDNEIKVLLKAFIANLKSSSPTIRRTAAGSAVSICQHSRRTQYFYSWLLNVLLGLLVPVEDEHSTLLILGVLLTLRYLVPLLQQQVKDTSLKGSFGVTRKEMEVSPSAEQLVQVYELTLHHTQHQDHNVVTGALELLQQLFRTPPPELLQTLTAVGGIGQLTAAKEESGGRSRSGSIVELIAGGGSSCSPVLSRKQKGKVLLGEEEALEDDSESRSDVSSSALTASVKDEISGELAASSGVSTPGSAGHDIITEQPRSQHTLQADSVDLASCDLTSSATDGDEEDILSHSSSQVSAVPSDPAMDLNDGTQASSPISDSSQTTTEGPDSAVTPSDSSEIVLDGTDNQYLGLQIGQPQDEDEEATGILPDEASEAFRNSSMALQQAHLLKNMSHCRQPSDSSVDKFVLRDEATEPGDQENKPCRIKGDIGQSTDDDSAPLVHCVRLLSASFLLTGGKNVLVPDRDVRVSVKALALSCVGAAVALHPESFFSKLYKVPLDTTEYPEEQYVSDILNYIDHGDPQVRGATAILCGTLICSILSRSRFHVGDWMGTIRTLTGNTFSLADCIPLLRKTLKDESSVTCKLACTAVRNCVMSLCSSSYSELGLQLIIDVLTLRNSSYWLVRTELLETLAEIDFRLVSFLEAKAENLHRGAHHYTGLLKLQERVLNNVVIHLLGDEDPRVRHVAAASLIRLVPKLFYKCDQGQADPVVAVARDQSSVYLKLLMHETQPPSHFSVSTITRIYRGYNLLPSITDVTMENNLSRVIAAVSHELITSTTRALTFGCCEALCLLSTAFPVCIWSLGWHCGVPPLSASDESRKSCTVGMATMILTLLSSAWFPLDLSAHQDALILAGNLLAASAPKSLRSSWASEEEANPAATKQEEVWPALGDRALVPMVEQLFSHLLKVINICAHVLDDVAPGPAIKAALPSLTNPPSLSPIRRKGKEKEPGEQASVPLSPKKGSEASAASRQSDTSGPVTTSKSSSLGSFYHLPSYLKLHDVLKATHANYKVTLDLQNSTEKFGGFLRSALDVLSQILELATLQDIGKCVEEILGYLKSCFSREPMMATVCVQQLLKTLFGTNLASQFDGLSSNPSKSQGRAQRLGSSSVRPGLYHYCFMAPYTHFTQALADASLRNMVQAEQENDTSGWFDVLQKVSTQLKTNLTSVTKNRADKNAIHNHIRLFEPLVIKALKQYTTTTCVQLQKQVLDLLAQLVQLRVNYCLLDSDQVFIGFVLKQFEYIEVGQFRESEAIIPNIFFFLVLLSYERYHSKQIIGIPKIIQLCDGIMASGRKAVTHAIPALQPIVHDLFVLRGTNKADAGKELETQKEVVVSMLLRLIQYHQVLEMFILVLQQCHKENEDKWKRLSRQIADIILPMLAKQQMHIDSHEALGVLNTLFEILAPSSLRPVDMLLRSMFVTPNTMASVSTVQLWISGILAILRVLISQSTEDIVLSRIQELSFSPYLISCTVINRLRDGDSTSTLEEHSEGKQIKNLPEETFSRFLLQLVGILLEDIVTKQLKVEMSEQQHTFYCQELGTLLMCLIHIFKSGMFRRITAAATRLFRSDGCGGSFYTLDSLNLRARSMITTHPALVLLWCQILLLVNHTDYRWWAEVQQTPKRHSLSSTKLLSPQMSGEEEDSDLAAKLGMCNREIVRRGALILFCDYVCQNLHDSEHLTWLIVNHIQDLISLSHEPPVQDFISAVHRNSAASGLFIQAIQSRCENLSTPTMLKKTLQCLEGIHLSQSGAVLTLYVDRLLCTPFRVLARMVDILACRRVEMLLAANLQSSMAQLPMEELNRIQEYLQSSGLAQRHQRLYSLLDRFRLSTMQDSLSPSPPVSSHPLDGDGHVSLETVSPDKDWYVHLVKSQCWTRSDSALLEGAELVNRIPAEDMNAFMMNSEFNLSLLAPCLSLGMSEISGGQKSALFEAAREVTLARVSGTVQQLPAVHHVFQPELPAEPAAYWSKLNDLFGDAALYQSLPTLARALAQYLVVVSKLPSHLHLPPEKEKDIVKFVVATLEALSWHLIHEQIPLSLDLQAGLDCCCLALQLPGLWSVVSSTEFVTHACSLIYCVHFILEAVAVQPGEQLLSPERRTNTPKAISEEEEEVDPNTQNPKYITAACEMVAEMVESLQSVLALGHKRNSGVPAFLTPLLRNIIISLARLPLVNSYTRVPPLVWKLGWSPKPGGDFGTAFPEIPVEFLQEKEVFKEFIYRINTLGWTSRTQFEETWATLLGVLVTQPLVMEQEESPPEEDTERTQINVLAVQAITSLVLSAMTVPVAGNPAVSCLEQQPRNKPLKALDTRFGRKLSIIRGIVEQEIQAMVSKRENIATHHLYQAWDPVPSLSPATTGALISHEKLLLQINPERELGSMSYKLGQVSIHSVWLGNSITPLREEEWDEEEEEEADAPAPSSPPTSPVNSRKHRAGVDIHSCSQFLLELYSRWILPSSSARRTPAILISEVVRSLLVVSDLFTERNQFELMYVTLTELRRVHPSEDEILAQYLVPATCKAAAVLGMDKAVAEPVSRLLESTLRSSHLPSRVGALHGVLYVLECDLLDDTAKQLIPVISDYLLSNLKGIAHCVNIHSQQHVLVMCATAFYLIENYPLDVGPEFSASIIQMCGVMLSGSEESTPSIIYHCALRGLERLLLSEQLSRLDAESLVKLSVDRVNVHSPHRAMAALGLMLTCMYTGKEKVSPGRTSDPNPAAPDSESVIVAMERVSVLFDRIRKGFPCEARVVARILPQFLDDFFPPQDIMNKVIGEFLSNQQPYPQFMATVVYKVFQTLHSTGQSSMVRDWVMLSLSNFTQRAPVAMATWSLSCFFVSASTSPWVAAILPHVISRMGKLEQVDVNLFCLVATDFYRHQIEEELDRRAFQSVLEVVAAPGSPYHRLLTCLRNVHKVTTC
For the compound `CN1CCC(NC(=O)C2CCN(c3nc4ccc(-c5ccsc5)nc4s3)CC2)CC1`, the inhibition is 70.8% (active).

On to `COc1ccccc1C(CCNCc1ccccc1)c1ccc2c(c1)OCO2` (configuration not stated), for which the inhibition was 47.4% (inactive).

Regarding `O=C(Nc1ccccc1)N1CCN(Cc2ccccc2)CC1`, the inhibition is -7.6% (inactive).

Take `O=C(Nc1cccn2cnnc12)c1ccccn1`: the inhibition is 62% (active).

`O=C(NCc1cccs1)C1CCN(c2nccn3nc(-c4ccccc4)cc23)CC1`: the inhibition was 18.6% (inactive).

`Cc1nn(-c2ccccc2)c(C)c1N1CCN(C(=O)c2cc(-c3ccccc3)n[nH]2)CC1`: the inhibition is 98.9% (active).

On to `O=C(Nc1ccc([N+](=O)[O-])cc1Br)c1cncc(Br)c1`, for which the inhibition was -1% (inactive).

For the compound `Cc1cc(SCC(=O)NCc2ccc3c(c2)OCO3)nc2ccccc12`, the inhibition is -10.7% (inactive).

On to `Cc1[nH]nc(-c2ccsc2)c1NC(=O)Cc1ccccc1`, for which the inhibition was -4% (inactive).

Take `CC1CC(C)CN(CC(O)COc2ccc(C34CC5CC(CC(C5)C3)C4)cc2)C1` (configuration not stated): the inhibition is 65.1% (active).

For `Cc1ccc2c(c1)OCC(=O)N2Cc1nc(-c2ccc(C)c(C)c2)no1`, the inhibition was -15.9% (inactive).

Take `O=C(Nc1nc2ccccc2s1)c1ccc2c(c1)OCO2`: the inhibition was 17.1% (inactive).

On to `O=C(Cc1ccccc1)NC(Nc1ccccc1Cl)C(Cl)(Cl)Cl` (configuration not stated), for which the inhibition is 20% (inactive).

As for `Cc1cccc(N2CCC(C(=O)NCc3ccccc3F)C2=O)c1C` (configuration not stated), the inhibition is -0.6% (inactive).

For `CC(=O)c1ccc(OCC(O)CN2CCN(c3ccccc3)CC2)cc1` (configuration not stated), the inhibition was 9.71% (inactive).

For the compound `C=CCn1c(=O)c2cnc(-c3ccc(Cl)cc3)nc2n(C)c1=O`, the inhibition is -3.7% (inactive).

As for `COc1ccc(C(=O)NCCc2ccc(S(N)(=O)=O)cc2)cc1OC`, the inhibition was 9.3% (inactive).

Consider `Cc1ccc(C)c(NC(=O)Cc2ccccc2)c1`, for which the inhibition was 0.9% (inactive).

As for `CCNC(=O)N(C)CC(=O)N1N=C(c2ccccc2F)CC1c1ccc(C)cc1` (configuration not stated), the inhibition was 24.6% (inactive).

Turning to `Cc1cc(C2CCCN2C(=O)c2cc(-c3ccccc3F)no2)no1` (configuration not stated), the inhibition was -0.13% (inactive).

For `O=C(c1ccc(C(F)(F)F)s1)N1CCc2c(nc3cc(-c4ccccc4)[nH]n3c2=O)C1`, the inhibition was 42.1% (inactive).

`Cc1ccc(CN2CCc3nc(N4CCCC4)ncc3C2)cc1`: the inhibition was 12.2% (inactive).

Take `CCOc1ccc(-n2nc(C(=O)Nc3ccc(F)cc3)c3ccccc3c2=O)cc1`: the inhibition was -5% (inactive).

With `CCCc1cc(=O)[nH]c(SCC(=O)Nc2cc(C(F)(F)F)ccc2Cl)n1`, the inhibition was -6.6% (inactive).

Turning to `COc1ccc(CN2CCc3nc(N4CCCC4)ncc3C2)cc1OC`, the inhibition is 42.3% (inactive).

Regarding `Cc1ccc(C(NC(=O)Cc2ccccc2)c2ccc3cccnc3c2O)cc1` (configuration not stated), the inhibition is 100% (active).

`O=C1CC(O)(C(F)(F)F)Oc2ccc(Cl)cc21` (configuration not stated): the inhibition was 0% (inactive).

Turning to `COc1ccc(OC)c(NC(=O)N2CCc3cn(CC(C)C)c4cccc(c34)C2)c1`, the inhibition is 69.3% (active).

As for `O=c1cc(-c2ccccc2)sc2ccc(Cl)cc12`, the inhibition was 7% (inactive).

As for `COc1ccc(-c2cc3nc4c(c(=O)n3[nH]2)CN(C(=O)c2ccc(C)nc2)CC4)cc1`, the inhibition was 1.93% (inactive).

As to `CNC(=O)C[C@H]1C(=O)N(c2ccc(OC)cc2)C[C@@H]1Cc1ccccc1`, the inhibition is -3.3% (inactive).

For the compound `CC(=O)c1cccc(NC(=O)/C(=C\c2ccc3c(c2)OCO3)NC(=O)c2ccccc2Cl)c1`, the inhibition was 7% (inactive).

`CC(C)(C)C1=CC(=Nc2ccccc2N)C=C(C(C)(C)C)C1O` (configuration not stated): the inhibition was 97% (active).

Regarding `Cc1[nH]c(=O)[nH]c(=O)c1S(=O)(=O)NC1=NCCS1`, the inhibition is 3% (inactive).

Take `CCOc1cccc(-c2cc(C(=O)NCCN3CCOCC3)c3ccccc3n2)c1`: the inhibition is 11.4% (inactive).

For the compound `Cc1[nH]nc(-c2ccc(S(=O)(=O)N3CCC(N4CCCCC4)CC3)s2)c1C`, the inhibition is 7.48% (inactive).

`COc1cc(OC)c(OC)cc1CN1CCN(Cc2ccc3c(c2)OCO3)CC1`: the inhibition was 2.4% (inactive).

(Values after PubChem BioAssay AID1671202 (University of Kansas High Throughput Screening Laboratory, 2021).)
